These results are taken from PubChem BioAssay (NCI).

Test systems include T-47D breast; BT-549 breast; MDA-MB-435 melanoma; SW-620 colon; MCF7 breast; HCT-116 colon; HCC-2998 colon; KM12 colon.
Experiment in all cases: NCI-60 one-dose screen, 48 h (100 = growth as untreated, 0 = no growth, -100 = all killed)
Common to all, as to conditions: 10 µM unless noted

The panel holds about 83,000 compounds, 20% with a hit somewhere; the sample as a whole holds those more often.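 In brief: 96-well plates, 48 h treatment, single concentration, percent growth endpoint.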 A number with no mark means an inactive call. Active and inactive are the calls of the source. Rule for the calls: active = growth percent below 10; inactive = the rest.

Consider `N[C@H](CS)C(=O)O`, for which the growth was 103% with T-47D breast; 98.3% in the assay with BT-549 breast; 104% in the assay on MDA-MB-435 melanoma; 106% in the assay with SW-620 colon; 87.9% in the assay on MCF7 breast; 112% in the assay on HCT-116 colon. In addition, the growth in the assay with HCC-2998 colon is 112%; in the assay with KM12 colon, 109%.

For `CCSc1nc(-c2cccs2)n2nc(-c3ccco3)cc2n1`, the growth was 43.1% in the assay on T-47D breast; 113% in the assay on BT-549 breast; 111% with MDA-MB-435 melanoma; 102% with SW-620 colon; 32.9% with MCF7 breast; 94.8% in the assay with HCT-116 colon. The growth was 105% in the assay with HCC-2998 colon and 82.5% with KM12 colon.

Turning to `O=[N+]([O-])c1ccc(NS(=O)(=O)c2ccc(Cl)c(Cl)c2)cc1`, the growth with T-47D breast was 60.2%; in the assay on BT-549 breast, 76.8%; in the assay on MDA-MB-435 melanoma, 88.9%; in the assay with SW-620 colon, 103%; in the assay on MCF7 breast, 79.7%; with HCT-116 colon it was 85.3%. Further, the values for the growth in the assay on HCC-2998 colon and in the assay on KM12 colon were 68.9% and 90.1%, respectively.

As for `CC(C)Sc1nc(Cl)c(C#N)c(-c2ccc(F)cc2)n1`, the growth is 98.1% in the assay on T-47D breast; 108% in the assay with BT-549 breast; 101% with MDA-MB-435 melanoma; 72.2% in the assay with SW-620 colon; 96.4% in the assay with MCF7 breast; 62% with HCT-116 colon. In addition, the growth with HCC-2998 colon was 112%; with KM12 colon it was 107%.

Turning to `N#Cc1c(NC(=O)c2ccco2)[n+]([O-])c2ccccc2[n+]1[O-]`, the growth in the assay with T-47D breast was 90.8%; with BT-549 breast, 92.9%; in the assay on MDA-MB-435 melanoma it was 107%; with SW-620 colon, 107%; in the assay with MCF7 breast it was 71.3%; in the assay with HCT-116 colon, 93.8%. Further, the figures for the growth with HCC-2998 colon and with KM12 colon were 98.3% and 109%, respectively.

For the molecule `O=c1[nH]cc(Nc2cc(Cl)c3nonc3c2[N+](=O)[O-])c(=O)[nH]1`, the growth in the assay with T-47D breast was 101%; in the assay with BT-549 breast, 114%; in the assay with MDA-MB-435 melanoma, -41.2% (active); with SW-620 colon, 89.8%; in the assay with MCF7 breast it was 109%; in the assay on HCT-116 colon, 99.1%. Also, the growth in the assay on HCC-2998 colon is 90.6%; with KM12 colon, 109%.

For `Fc1ccccc1C1c2ccccc2-c2nccn21` (stereo not given), the growth in the assay with T-47D breast was 91.3%; with BT-549 breast it was 106%; in the assay with MDA-MB-435 melanoma, 108%; with SW-620 colon, 107%; with MCF7 breast, 101%; in the assay with HCT-116 colon, 90.1%. Further, the growth with HCC-2998 colon is 103%; in the assay on KM12 colon, 93.8%.

Consider `Cc1ccc2nc(-c3ccc(N(C)C)c(Br)c3)cn2c1`, for which the growth is 109% in the assay with T-47D breast; 71.4% in the assay with BT-549 breast; 63.4% in the assay with MDA-MB-435 melanoma; 100% in the assay on SW-620 colon; 76.8% in the assay on MCF7 breast; 33% in the assay with HCT-116 colon. Further, the growth in the assay with HCC-2998 colon is 100%; in the assay on KM12 colon, 95.4%.

Take `CCOC(=O)Nc1cc(-c2ccc(C)c(NS(C)(=O)=O)c2)nn2c(C)nnc12`: the growth with T-47D breast was 23.3%; in the assay on BT-549 breast it was 49.5%; in the assay on MDA-MB-435 melanoma, 9.2% (active); in the assay with SW-620 colon, 30.2%; with MCF7 breast it was 13%; in the assay with HCT-116 colon, 15.6%. Besides, the growth is -58% (active) in the assay with HCC-2998 colon and 12.2% in the assay with KM12 colon.

Turning to `CC(=O)N1N=C(c2ccc(Nc3ccnc4cc(Cl)ccc34)cc2)CC1c1ccc(Cl)cc1` (stereo not given), the growth in the assay with T-47D breast was 25.5%; in the assay with BT-549 breast, 54.7%; in the assay with MDA-MB-435 melanoma, 6.15% (active); with SW-620 colon, 63.1%; with MCF7 breast, 25.6%; in the assay on HCT-116 colon, 55.6%. In addition, the growth in the assay on HCC-2998 colon is 44.4%; with KM12 colon, 36.5%.

For `C[C@@H]1[C@H]2[C@H](C=C3[C@@H]4CC[C@H]5Cc6nc7c(nc6C[C@]5(C)[C@H]4C[C@@H](O)[C@@]32C)C[C@@H]2CC[C@H]3C4=C[C@@H]5O[C@@]6(CC[C@](C)(CO)O6)[C@@H](C)[C@@]5(O)[C@@]4(C)[C@H](O)C[C@@H]3[C@@]2(C)C7)O[C@]12CCC(C)(C)O2`, the growth is 7.03% (active) in the assay with T-47D breast; 3.41% (active) with BT-549 breast; 51.8% in the assay on MDA-MB-435 melanoma; 8.02% (active) in the assay on SW-620 colon; 15.5% in the assay with MCF7 breast; 9.68% (active) with HCT-116 colon. For the same molecule, the growth in the assay with HCC-2998 colon was 66.5%; with KM12 colon it was 28.7%.

Take `CCSc1ncc(Br)c(Sc2nc(N)nc3nc[nH]c23)n1`: the growth is 29.9% in the assay with T-47D breast; 65.3% with BT-549 breast; 37.7% with MDA-MB-435 melanoma; 91.4% in the assay with SW-620 colon; 47% in the assay on MCF7 breast; 36.8% with HCT-116 colon. Also, the values for the growth in the assay on HCC-2998 colon and in the assay with KM12 colon were 41.4% and 79%, respectively.

For `CCCCCN1C(=O)CCC1=O`, the growth was 95.5% in the assay with T-47D breast; 103% with BT-549 breast; 102% with MDA-MB-435 melanoma; 111% in the assay on SW-620 colon; 98.4% in the assay with MCF7 breast; 105% in the assay with HCT-116 colon. Also, the growth in the assay with HCC-2998 colon is 103%; in the assay with KM12 colon it was 94.5%.

As for `O=C(N/N=C/c1cccc(O)c1O)c1ccccc1`, the growth in the assay on T-47D breast was 15.5%; with BT-549 breast, 31.3%; in the assay on MDA-MB-435 melanoma, 28.8%; with SW-620 colon it was 33.5%; with MCF7 breast it was 3.07% (active); with HCT-116 colon, 9.39% (active). Moreover, the results for the growth with HCC-2998 colon and in the assay on KM12 colon were 8.51% (active) and 25.9%, respectively.

Consider `O=c1[nH]c(SCc2ccccc2)nc2nc(Nc3ccc(NC(=S)Nc4ccccc4)cc3)nc(-c3ccc(O)cc3O)c12`, for which the growth in the assay with T-47D breast was 73.1%; in the assay on BT-549 breast, 91.7%; with MDA-MB-435 melanoma, 104%; in the assay on SW-620 colon, 96.8%; with MCF7 breast, 99.2%; in the assay on HCT-116 colon, 102%. In addition, the growth is 98.6% in the assay on HCC-2998 colon and 89.4% in the assay with KM12 colon.
